Experiment [1] concerns N140. Description: qHTS profiling for inhibitors of Plasmodium falciparum proliferation (AID 504749). Note: potency is the fitted concentration of half-maximal effect. The conditions noted are these: P. falciparum in erythrocytes, SYBR Green DNA, 72 h; series mostly up to 28.7 µM. The procedure, abridged:
(§1)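 Quantitative HTS: compounds pinned into medium, infected erythrocytes added (0.3% parasitemia, 2.5% hematocrit), 72 h culture at 37 C under 5% CO2. Saponin/Triton lysis with SYBR Green I, overnight RT, then fluorescence read.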

Experiment [2] relates to P93_24. The experiment is described as above. The conditions noted are these: P. falciparum in erythrocytes, SYBR Green DNA, 72 h; series mostly up to 28.7 µM. The method, boiled down: as §1
In experiment [3] the test system is PAD. The experiment is described as above. The conditions noted are these: P. falciparum in erythrocytes, SYBR Green DNA, 72 h; series mostly up to 28.7 µM. The procedure, abridged:
as §1

The subject of experiment [4] is PC15. Described as above. The conditions noted are these: P. falciparum in erythrocytes, SYBR Green DNA, 72 h; series mostly up to 28.7 µM. The method, boiled down:
as §1

Experiment [5] concerns PC26. Described as above. To be noted: P. falciparum in erythrocytes, SYBR Green DNA, 72 h; series mostly up to 28.7 µM. The method, boiled down: as §1
In experiment [6] the test system is SC27B. The description is as above. The conditions noted are these: P. falciparum in erythrocytes, SYBR Green DNA, 72 h; series mostly up to 28.7 µM. The procedure, abridged:
as §1

The subject of experiment [7] is TAB109. Described as above. The conditions noted are these: P. falciparum in erythrocytes, SYBR Green DNA, 72 h; series mostly up to 28.7 µM. The procedure, abridged:
as §1

In experiment [8] the test system is TAB113. The experiment is described as above. To be noted: P. falciparum in erythrocytes, SYBR Green DNA, 72 h; series mostly up to 28.7 µM. The method, boiled down: as §1
In experiment [9] the test system is TAB165. Described as above. The conditions noted are these: P. falciparum in erythrocytes, SYBR Green DNA, 72 h; series mostly up to 28.7 µM. The method, boiled down: as §1
The test system of experiment [10] is CRL-7250. Nature of the experiment: Cytotoxic Profiling of Annotated Libraries Using Quantitative High-Throughput Screening (AID 1296008). For max response: % is set by controls: 0 for no effect and ±100 for the full control effect. Note: potency is the fitted concentration of half-maximal effect. The conditions noted are these: Five cell lines viability, CellTiter-Glo ATP luminescence, 48-72 h; max response: active compounds read low. The procedure, abridged: (§2)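 Compounds were pin-transferred onto cells and incubated 48 or 72 hr at 37 degree Celsius, 95% humidity. CellTiter-Glo was added, plates sat 10 min at room temperature, then ATP-coupled luminescence was imaged as the viability read-out.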
A general note: In ATP-based viability assays light output follows the ATP content of the culture.

Experiment [11] deals with HEK293. The description is as above. The conditions noted are these: Five cell lines viability, CellTiter-Glo ATP luminescence, 48-72 h; max response: active compounds read low. The procedure, abridged:
as §2

Experiment [12] concerns HaCat. Described as above. To be noted: Five cell lines viability, CellTiter-Glo ATP luminescence, 48-72 h; max response: active compounds read low. The method, boiled down:
as §2

Experiment [13] relates to KB-3-1. The description is as above. The conditions noted are these: Five cell lines viability, CellTiter-Glo ATP luminescence, 48-72 h; max response: active compounds read low. The method, boiled down:
as §2

For experiment [14], the system named is NIH3T3. The experiment is described as above. To be noted: Five cell lines viability, CellTiter-Glo ATP luminescence, 48-72 h; max response: active compounds read low. The method, boiled down: as §2
The test system of experiment [15] is CRL-7250. Nature of the experiment: qHTS assay to identify novel small-molecules to repurpose for Merkel cell carcinoma treatment (AID 1296009). To be noted: MCC and control cell lines, CellTiter-Glo viability, 72 h; series mostly up to 44.8 µM. The procedure, abridged:
(§3)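 Viability readout: ATP luminescence (CellTiter-Glo) after 72 hr drug exposure at 37 degree celsius. Dose-response format was 8 points for NPC and 11 points for MIPE; data normalized to in-plate controls.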
(In general: qHTS replaces the single test concentration by a dilution series.)

The subject of experiment [16] is HACAT. The experiment is described as above. To be noted: MCC and control cell lines, CellTiter-Glo viability, 72 h; at 44.8 µM (top of the series) unless noted. The method, boiled down:
as §3

In experiment [17] the test system is HEK293T. Described as above. The conditions noted are these: MCC and control cell lines, CellTiter-Glo viability, 72 h; at 44.8 µM (top of the series). The method, boiled down:
as §3

The subject of experiment [18] is P94_40. Nature of the experiment: qHTS profiling for inhibitors of Plasmodium falciparum proliferation (AID 504749). Note: potency is the fitted concentration of half-maximal effect. The conditions noted are these: P. falciparum in erythrocytes, SYBR Green DNA, 72 h; series mostly up to 28.7 µM. The method, boiled down: as §1
For experiment [19], the system named is W2. The experiment is described as above. To be noted: P. falciparum in erythrocytes, SYBR Green DNA, 72 h; series mostly up to 28.7 µM. The method, boiled down: as §1
In experiment [20] the test system is PC49. The description is as above. To be noted: P. falciparum in erythrocytes, SYBR Green DNA, 72 h; series mostly up to 28.7 µM. The procedure, abridged:
as §1

SMILES strings stand for the structures. Several values for one entry are separate records, joined by “and”; a condition that tells them apart may be missing. Identical values can stand only once. Inconclusive results are not listed. The source holds several records for some structures; these can differ, active in one and inactive in another. Unmarked numbers belong to inactive results. Activity calls are given as the source filed them. Calls come from the whole dose curve; as a rule, active = well fitted inhibition curve with a large enough effect; inconclusive = small, poorly fitted or top-dose-only effect; inactive = flat fitted curve, though single readings scatter.
Note: nearly all actives have a fitted effect of over 60% in size.

Take `CC(C)(C)CC(C)(C)c1ccc(O)cc1`: the Potency result in experiment [1], in experiment [2], in experiment [3], in [4], in [5] and in [6] was “inactive” each time. The Potency result in [7], in experiment [8] and in experiment [9] was “inactive” each time. Moreover, the Potency in experiment [10] is 38.6 µM (active); in experiment [11] it was 19.3 µM (active). Also, the max response in experiment [10] was -2.09%; in experiment [12], -11.5%; in [13] it was 33.4% and 13.2%. The compound was called inactive in [14].

As for `CNC(=O)c1ccc(N2C(=S)N(c3ccc(C#N)c(C(F)(F)F)c3)C(=O)C23CCC3)cc1F`, the compound was called inactive in [10], in [11], in experiment [12], in experiment [15], in [16] and in experiment [17]. The max response in [11] is -7.61%; in experiment [13], 0.285% and 2.98%; in experiment [14], 3.77% and -4.83%.

In the case of `C=CCN1CC[C@]23c4c5ccc(O)c4O[C@H]2C(=O)CC[C@@]3(O)[C@H]1C5`, the max response in [10] was -3.06%; in [11] it was -4.65%; in experiment [12], -19.7%; in experiment [13], -7.11% and -7.3%; in [14] it was -3.86%.

For the compound `Oc1ccc(Cl)cc1Cc1ccccc1`, the Potency in experiment [1] is 7.94 µM (active); in [18], 12.6 µM (active); in experiment [3] it was 11.2 µM (active); in [5] it was 15.1 µM (active); in experiment [6] it was 10 µM (active); in experiment [9], 6.31 µM (active). The Potency was 4.78 µM (active) in [19] and 19.5 µM (active) in [11]. For the same compound, the max response in experiment [10] is -21.4%; in experiment [11] it was -23%; in experiment [12], -19.2%; in experiment [13], -1.59% and -11.5%; in [14] it was -10.2%.

As to `Oc1cccc2cccnc12`, the Potency result in experiment [1], in experiment [2], in experiment [18], in experiment [3], in [4] and in [5] was “inactive” each time. Further, the Potency entry in experiment [20], in experiment [6], in [7], in experiment [8], in experiment [9] and in [19] was “inactive” each time. Further, the max response is 3.76% in experiment [10]; -0.236% in experiment [11]; 4.28% in [12]; 22% and 11.8% and -4.11% in [13]; 4.09% in [14]. In addition, the Potency was 13.7 µM (active) in [11] and 19.3 µM (active) in experiment [14].

Take `C#CCN(C)[C@H](C)Cc1ccccc1`: the max response in experiment [10] is -4.73%; in experiment [11] it was -7.43%; in experiment [12], -9.07% and 1.92%; in experiment [13] it was 4.15% and -12%; in [14], 3.34%. For the same compound, the compound was called inactive in experiment [10], in experiment [11], in experiment [14], in experiment [15] and in experiment [17].

In the case of `FC(F)(F)c1cccc(C2=CCN(CCc3ccc4ccccc4c3)CC2)c1`, the Potency entry in [1], in [2], in experiment [18], in [3], in [4] and in experiment [5] was “inactive” throughout. The Potency entry in experiment [20], in [6], in experiment [8], in [9] and in experiment [19] was “inactive” in each case. Besides, the max response in experiment [10] is -12.8%; in [13] it was -4.6%. Moreover, the result in experiment [11], in experiment [12], in experiment [14], in experiment [16] and in experiment [17] was inactive.
